Each structure is given as a SMILES string. “And” between values parts separate entries of the source, which are not always exact repeats. Identical values can stand only once. This is part of a sample that, as a whole, favours compounds with a hit. Of some 83,000 tested, about 20% had one in any assay.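 Testing used 96-well plates and a 48-hour single-concentration exposure. Example: -40 means 40% of the starting cells died.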 The source made the active and inactive calls. How the source made its calls: active means growth percent below 10; inactive means the rest.

The subject of the test is MDA-MB-468 breast. In words: NCI-60 one-dose screen, 48 h (100 = growth as untreated, 0 = no growth, -100 = all killed). Particulars: 10 µM unless noted.
`COc1cc(Nc2ccnc3ccc(Br)cc23)cc(OC)c1OC`: the growth is 14.9% (inactive).

In the case of `COc1cc(-c2nn(C(C)(C)C)cc2-c2ccnc(NCCCNS(=O)(=O)c3cccc(F)c3)n2)ccc1Cl`, the growth is 77.8% (inactive).

`CC(C)c1cc(C(=O)O)c(O)c(C(C)C)c1.CC(C)c1cc(C(=O)O)c(O)c(C(C)C)c1.[Mn]`: the growth was 120% (inactive).

Turning to `COc1cc(CCN=Cc2ccccc2O)c([N+](=O)[O-])cc1OC`, the growth was 113% (inactive).

In the case of `O=C(Nc1ccc2ncnc(Nc3ccc(Oc4cccc(F)c4)c(Cl)c3)c2c1)c1ccc(CNCCO)cc1`, the growth was -46% (active).

With `Cc1c(Cl)c(C)c(Cc2c(C)c(Cl)c(C)c(Cl)c2O)c(O)c1Cl`, the growth is -8.25% (active).

For `NNc1ccc2ccccc2c1`, the growth is 83.7% (inactive) and 88.7% (inactive).

Turning to `CC1(C)C(=O)/C(=C\c2cccnc2)C[C@]2(C)[C@H]3CC=C4[C@@H]5C[C@@](C)(C(=O)O)CC[C@]5(C)CC[C@@]4(C)[C@]3(C)CC[C@@H]12`, the growth is 95.8% (inactive).

For `ClC(Cl)c1nc(-c2ccccc2)n2nc(-c3ccccc3)cc2n1`, the growth was -52.3% (active).

Regarding `COc1ccc2c3c(ccc2c1)C(=O)/C(=C\O)CC3`, the growth is 111% (inactive).

`NC(N)=NS(=O)(=O)c1ccc(N=NC2C(=O)NN(c3ccccc3)C2=O)cc1` (stereo not given): the growth is 96.6% (inactive).

Consider `COc1ccc(-c2cc(-c3nnc(SCC(=O)Nc4ccc(/C(C)=N\O)cc4)o3)c3ccccc3n2)cc1`, for which the growth was 106% (inactive).

On to `CCN(CC)CCn1c2ccc(O)cc2c2sc3cc(OC)ccc3c(=O)c21`, for which the growth was 33.8% (inactive).

`O=C(CCc1nnc2sc(/C=C\c3ccccc3)nn12)c1nc2ccccc2[nH]1`: the growth is 76.7% (inactive).

Regarding `CCc1ccccc1-n1c(-c2ccc(OC)cc2)cc(-c2ccc(OC)cc2)c(C#N)c1=O`, the growth is 96.9% (inactive).

On to `CC1(O)CCCCC1O` (stereo not given), for which the growth is 108% (inactive).

On to `COc1ccc(Cl)cc1C(=O)Nc1nc2ccc(Cl)cc2s1`, for which the growth is 76.7% (inactive).

In the case of `O=C1CC2c3cc(-c4cc5ccccc5o4)ccc3CCN2C(=O)N1c1ccccc1` (stereo not given), the growth is 88.4% (inactive).

Regarding `CCN1CCN(c2ccc(Nc3ncnc4c3nnn4CCc3cc(OC)cc(OC)c3)cc2)CC1`, the growth was 76.1% (inactive).

As to `Fc1ccc(Nc2nnc(-c3ccc(Cl)cc3)o2)cc1`, the growth was 97.9% (inactive).

Regarding `CC(=O)c1cc(Cl)ccc1O`, the growth was 97.5% (inactive).

On to `O=C(O)c1ccc(Cl)cc1Nc1ccc(F)cc1`, for which the growth is 27.9% (inactive).

Turning to `COc1ccc(C(=O)C(CN(C)C)CN(C)C)cc1`, the growth is -66.4% (active).

For `COc1cc2c3c(n(CCCNC4CCCC4)c(=O)c2cc1OC)-c1cc2c(cc1C3=O)OCO2`, the growth was 70.9% (inactive).

With `O=C(NNc1ccccc1)c1ncc[nH]1`, the growth is 75.6% (inactive).

On to `O=C1Nc2ccccc2/C1=C/C(=N/c1nnc(-c2ccc(Cl)cc2)s1)c1ccccc1`, for which the growth was 27.8% (inactive).

With `O=C(Cn1c(-c2ccccc2)nc2cc(Cl)c(Cl)cc21)N=Nc1c(O)[nH]c2ccc(Cl)cc12`, the growth was 61.7% (inactive).

As to `Nc1nnc2cc(F)ccc2n1`, the growth was 122% (inactive).

As for `Cc1ccc(SC2c3ccc(C)cc3Oc3nc(N)c(C#N)c(N)c32)cc1` (stereo not given), the growth is -36.5% (active).

In the case of `O=C(N/N=C/c1cc2ccccc2nc1Cl)c1cc(-c2nc3ccccc3[nH]2)nc2ccccc12`, the growth was 98.5% (inactive).

Turning to `CCCCn1c(=O)c(/C=C/C(=O)/C=C/c2ccc(O)c(OC)c2)cc2ccc(Cl)cc21`, the growth is 15% (inactive).

Consider `CCN(CC)S(=O)(=O)c1ccc(S(=O)(=O)N2CCC[C@@H](C(=O)N3CCN(c4nc(C(C)C)no4)CC3)C2)cc1`, for which the growth was 12.4% (inactive).

`COc1cc(C)ccc1C(=O)c1ccc(C)cc1OC`: the growth was -20.3% (active).

Take `COc1cc(-c2nn(-c3cccc(NC(=O)Nc4cccc(C(F)(F)F)c4)c3)cc2-c2ccncc2)ccc1Cl`: the growth was -27.6% (active).

For `O=C(Nc1ccc(Cl)c(Cl)c1)O/N=C\c1c(Cl)ccc([N+](=O)[O-])c1Cl`, the growth was -65% (active).

In the case of `O=C1/C(=C/c2cccc(OCc3ccccc3)c2)Oc2cc(OCCN3CCCCC3)ccc21`, the growth was 80.4% (inactive).

As for `CCOC(=O)c1sc(Nc2ccc(Cl)cc2)nc1C`, the growth is -13.9% (active).

As for `CCc1cccc(C)c1NC(=O)c1sc2nc3c(cc2c1N)C(=O)CCC3`, the growth was 32.5% (inactive).

On to `NCCCNc1nc2ccccc2c2c(=O)c3cc(OC(F)(F)F)ccc3sc12`, for which the growth was -69.8% (active).

In the case of `CC1=C(O)C(=O)C(c2c(C)cc(C)c(Br)c2C)=C(O)C1=O`, the growth was 85.8% (inactive).

Source of the values: PubChem BioAssay (NCI).
